# Sampled rows, rich in hits. Any-hit rate of the full collection: about 1.4%.
# HTR5A ag: HTR5A agonists in luminescence cell assay, primary screen, counter-screen for OPRM1-OPRD1 heterodimer agonist project, full-deck HTS | activation, % at 9.3 µM | actives 0.61% (n = 340,000) | cell-based; in the data active means activation mostly above about 9.5%, no sharp cut-off; inactive means mostly below about 7.6%;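 further: 0% = cells with vehicle only and 100% = reference agonist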
# Target sequence (P47898 whole entry, looked up): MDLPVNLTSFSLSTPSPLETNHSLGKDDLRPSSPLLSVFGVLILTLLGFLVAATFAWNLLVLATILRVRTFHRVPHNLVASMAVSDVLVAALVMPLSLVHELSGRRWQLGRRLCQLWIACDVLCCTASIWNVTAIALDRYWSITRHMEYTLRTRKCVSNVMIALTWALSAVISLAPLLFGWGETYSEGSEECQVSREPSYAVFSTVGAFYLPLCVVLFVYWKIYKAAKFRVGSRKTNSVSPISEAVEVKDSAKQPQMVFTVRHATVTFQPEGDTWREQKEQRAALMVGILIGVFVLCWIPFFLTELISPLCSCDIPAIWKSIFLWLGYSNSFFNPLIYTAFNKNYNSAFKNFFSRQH
# MOR-DOR ag: agonists of OPRM1-OPRD1 heterodimerization, primary screen, cell-based, luminescence. Mu-type opioid receptor (Homo sapiens) + Delta-type opioid receptor (Homo sapiens), …. cells. activation, % at 9.3 µM. actives 0.3% (n = 340,000). AID 504326, 2011; in the data active means activation above about 18%;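 further: 0% = vehicle-treated cells and 100% = reference agonist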
# MOR-DOR inv ag: inverse agonists of MOR-DOR heterodimerization, primary screen, cell-based, luminescence; Mu-type opioid receptor (Homo sapiens) + Delta-type opioid receptor (Homo sapiens), …; cell-based MOR-DOR heterodimer luminescence, inverse agonism; inhibition, % at 9.3 µM; actives 0.21% (n = 340,000); in the data active means inhibition above about 22%, passing the limit was not always enough;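 further: 0% = cells with DMSO and 100% = wells without cells with DMSO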
# MIN6 prolif: inducers of MIN6 beta-cell proliferation, primary screen, ATP luminescence, uHTS | proliferation, % at 10 µM | actives 0.29% (n = 330,000) | MIN6 cells proliferation, ATPlite luminescence, 48 h; cells starved in 0.2% serum; 100% = growth in 10% serum;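 active means compounds whose signal lies at least 3.5 SD above the mean of all wells on their plate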;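 further: 0% = DMSO-treated cells in low-serum medium and 100% = 10% serum control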
# pCIP destab: p/CIP-EGFP fusion destabilizers, primary screen, fluorescence, F442A cells; 16 h; decrease of EGFP signal, % at 10 µM; actives 0.01% (n = 290,000);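 active means EGFP signal decrease of at least 30% at 10 µM or well 3 SD below plate mean, unless failing retest; inactive means the rest, including hits failing retest or dose response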
# HTR5A inv ctr: HTR5A inverse agonists in luminescence cell assay, primary screen, counter-screen for OPRM1-OPRD1 heterodimer inverse agonist project, full-deck HTS; HTR5A cell line, inverse agonism; actives 0.083% (n = 340,000); 5-hydroxytryptamine receptor 5A (Homo sapiens), P47898; inhibition, % at 9.3 µM; in the data active means inhibition mostly above about 23%, no sharp cut-off; inactive means mostly below about 18%;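 further: 0% = cells with DMSO and 100% = no-cell wells with DMSO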
# OPRM1-D1 inv cf: inverse agonists of MOR-DOR heterodimerization, confirmation, cell-based, luminescence | cells expressing OPRM1/OPRD1 heterodimer | inhibition, % at 9.3 µM | actives 20% (n = 580) | shares compounds with MOR-DOR inv ag | AID 504900, 2011; in the data active means inhibition above about 32%;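 further: 0% = cells with DMSO and 100% = wells lacking cells with DMSO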
# HTR5A inv count: HTR5A inverse agonists, counter-screen for OPRM1-OPRD1 inverse agonist project, cell-based, luminescence; shares compounds with MOR-DOR inv ag; HTR5A-expressing cells, inverse agonism; inhibition, % at 9.3 µM; 580 tested, under 10 active; call rule not given here;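 further: 0% = cells with DMSO and 100% = no-cell wells with DMSO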
# * marks the source's active call; other numbers are inactive results; i = inactive; x = no result given.
SMILES,HTR5A ag,MOR-DOR ag,MOR-DOR inv ag,MIN6 prolif,pCIP destab,HTR5A inv ctr,OPRM1-D1 inv cf,HTR5A inv count
COc1ccc(-c2nc(-c3cccs3)c(-c3cccs3)[nH]2)cc1OC,0.0,-5.0,29.8*,-6.2,3.6,6.6,i,3.6
CCOC(=O)c1c(C)[nH]c(C)c1C(=O)CSc1nc2ccccc2n1CCC#N,-0.8,-3.2,16.8,2.5,-10.9,5.4,x,x
CC(=O)c1ccc(OCCCC(=O)NCC(c2ccco2)N(C)C)cc1 (stereo unspecified),3.7,-2.8,14.4,-1.7,-2.0,-11.3,x,x
CC(NC(=O)COc1ccccc1)C(=O)OCC(=O)c1cc2ccccc2o1 (stereo unspecified),-7.4,-13.2,71.0*,-2.2,-3.1,23.5,-15.9,2.1
O=C(COC(=O)c1cc(=O)c2ccccc2o1)Nc1ccccc1F,3.6,-2.3,12.2,2.0,x,-14.9,x,x
O=C(Cc1ccccc1)NCCc1c[nH]c2ccccc12,-0.1,-2.0,10.4,-3.6,-1.8,-1.6,x,x
O=S(=O)(c1ccc(Cl)cc1)N1CCN(c2ncnc3sccc23)CC1,-0.1,2.6,-11.2,-6.1,x,0.4,x,x
O=C1N=c2ccccc2=C1c1c(O)n(-c2cccc(F)c2)[nH]c1=O,-7.0,-6.1,36.5*,x,6.6,18.7,-44.1,9.9
CC(=O)/C=C1/C(=O)Nc2ccccc21,-2.0,-14.1,73.5*,-5.9,-1.2,4.8,71.5*,1.8
CCOc1cc(CO)cc(Br)c1OCC(N)=O,2.3,0.7,-4.7,-1.5,-5.1,19.0,x,x
CC(C)CNC(C(=O)Nc1ccc([N+](=O)[O-])cc1Br)c1ccccc1 (stereo unspecified),4.0,3.3,-20.5,-5.5,-8.0,-5.3,x,x
O=C(N/N=C/c1cccc([N+](=O)[O-])c1)c1ccc(CN2CCOCC2)cc1,-3.4,1.1,-8.0,-2.9,-7.1,9.2,x,x
O=C(/C=C/c1ccccc1)C1=C(O)C(=O)N(CCO)C1c1ccccc1[N+](=O)[O-] (stereo unspecified),-3.7,-10.4,52.0*,-1.9,6.0,20.2,-426.9,-36.6
Cc1noc(C)c1CSc1nnc(-c2cccnc2)n1C1CCCCC1C (stereo unspecified),4.9,-2.1,13.0,-3.9,0.5,-1.5,x,x
C[C@H]1CN([C@@H](C)CO)C(=O)c2cccc(NS(=O)(=O)c3cn(C)cn3)c2O[C@H]1CN(C)S(C)(=O)=O,4.1,-0.5,2.6,-3.4,x,-12.0,x,x
Cc1cc(NC(=O)CSc2nc3c([nH]c4ccccc43)c(=O)n2-c2ccccc2F)no1,-3.1,-6.4,34.2*,-3.0,13.1,15.2,12.5,14.8
O=C(Cc1ccc(F)cc1)OCC(=O)c1cc2ccccc2o1,-5.7,-8.3,47.5*,-2.9,4.7,10.3,-115.8,-12.2
O=C(CN1C(=O)C2C3CCC(C3)C2C1=O)OCC(=O)c1cccc([N+](=O)[O-])c1 (stereo unspecified),-14.0,-13.1,85.4*,-2.6,3.3,34.8*,-178.9,-26.7
O=C(COC(=O)C1CCN(c2ccc(C(F)(F)F)cn2)CC1)NCc1ccccc1,0.7,-0.5,1.9,-7.2,x,0.5,x,x
CC(=O)CCC(=O)OCC(=O)c1ccc(C(F)(F)F)cc1,4.7,-9.0,44.8*,-2.4,-26.5,4.0,-0.9,13.2
O=C(Nc1ccc(F)cc1)C(NC1CCCCC1)c1ccccc1 (stereo unspecified),-1.0,-0.8,3.7,-2.2,17.1,2.6,x,x

# Source: PubChem BioAssay (several laboratories)
